This note sets out measurements from PubChem BioAssay.

Test [1] in a line: rapamycin-like changes in RPL19A-GFP expression – cell-based, S. cerevisiae, multiplex flow cytometry, primary screen (AID 1862; in the data active = percent of DMSO control GFP below about 86%;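 note: lower values mimic rapamycin by blocking the RPL19A rise seen in DMSO cells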). Conditions: S. cerevisiae RPL19A-GFP strain, flow cytometry fluorescence, 3 h; at 10 µM; stronger effect = lower value.
Test [2] is described as follows: TOR pathway GLN3 branch reporter MEP2-GFP changes – S. cerevisiae, multiplex flow cytometry, primary screen (AID 1867;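 active = GFP response, as percent of the DMSO control, above the screen-wide mean plus 3 SD, about 139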;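 note: median GFP channel fluorescence of barcode-gated MEP2-GFP cells measured by flow cytometry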). Conditions: S. cerevisiae MEP2-GFP strain, 3 h, at 10 µM, stronger effect = higher value, 100% means same as DMSO wells. For orientation: A flow cytometer gives signals particle by particle.
Test [3] is described as follows: TOR pathway RTG branch CIT2 reporter changes – S. cerevisiae, GFP fusion, multiplex flow cytometry, primary screen (AID 1870;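 active = percent response above a set limit, the screen-wide mean plus 3 SD, cut at about 130% in these data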;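 note: barcoded CIT2-GFP strain pooled with four other GFP strains with rapamycin as positive control; median GFP fluorescence per well over plate mean of DMSO wells so 100% = DMSO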). Conditions: S. cerevisiae CIT2-GFP expression, 3 h, at 10 µM, stronger effect = higher value.
The nature of test [4]: TOR pathway LAP4-GFP level changes – S. cerevisiae, multiplex flow cytometry, primary screen (AID 1873;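 active = GFP signal, as percent of the solvent control, above the screen mean plus 3 SD, about 149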). The settings on record: S. cerevisiae LAP4-GFP expression, 3 h, at 10 µM, stronger effect = higher value.
A short description of test [5]: yeast AGP1-GFP level changes, GLN3 branch – cell-based, multiplex flow cytometry, S. cerevisiae, primary screen (AID 1887;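 active = GFP signal above the screen-wide mean plus 3 SD, that is over about 124.5% of the solvent control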;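 note: AGP1-GFP fusion strain of S. cerevisiae within a five-strain barcoded multiplex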). Conditions: 3 h, at 10 µM, stronger effect = higher value.
The nature of test [6]: reduced mouse 2C T cell binding to pMHC/ICAM-1 vesicles – MLPCN validation set, flow cytometry, LFA-1/ICAM-1 modulator project, pilot screen (AID 2523;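 active = response below a set limit, under 55% cells CD8-positive and vesicle-bound, and CD8 cells' 90th-percentile brightness under 279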;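 for vesicle binding response: mean PE anti-B7-1 fluorescence of CD8+ cells relative to row control; 100% = QL9-loaded vesicles with DMSO vehicle in the same plate row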). Conditions: 2C mouse CD8+ T cells, at 7 µM, stronger effect = lower value; double positive events: measured here: CD8+/vesicle+ event percentage.
Test [7] deals with Integrin beta-1 (Homo sapiens) + Integrin alpha-4 (Homo sapiens) (UniProt P13612+P05556). The test can be described thus: alpha4beta1 integrin LIBS antibody binding reduction – U937 cells, HUTS-21 mAb, flow cytometry, validation set, VLA-4 allosteric modulator project, pilot screen (AID 2674;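 active = inhibition above 50%, about 3 SD of the validation set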;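 note: antibody binding induced by the VLA-4 ligand LDV present at three times its Kd; 0% = LDV ligand with antibody and no compound and 100% = antibody without LDV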). The settings on record: HUTS-21 LIBS mAb binding, at 6.7 µM, stronger effect = higher value, binding induced by LDV ligand.
Sequence of Integrin beta-1 (Homo sapiens) + Integrin alpha-4 (Homo sapiens) (P05556 whole entry, looked up): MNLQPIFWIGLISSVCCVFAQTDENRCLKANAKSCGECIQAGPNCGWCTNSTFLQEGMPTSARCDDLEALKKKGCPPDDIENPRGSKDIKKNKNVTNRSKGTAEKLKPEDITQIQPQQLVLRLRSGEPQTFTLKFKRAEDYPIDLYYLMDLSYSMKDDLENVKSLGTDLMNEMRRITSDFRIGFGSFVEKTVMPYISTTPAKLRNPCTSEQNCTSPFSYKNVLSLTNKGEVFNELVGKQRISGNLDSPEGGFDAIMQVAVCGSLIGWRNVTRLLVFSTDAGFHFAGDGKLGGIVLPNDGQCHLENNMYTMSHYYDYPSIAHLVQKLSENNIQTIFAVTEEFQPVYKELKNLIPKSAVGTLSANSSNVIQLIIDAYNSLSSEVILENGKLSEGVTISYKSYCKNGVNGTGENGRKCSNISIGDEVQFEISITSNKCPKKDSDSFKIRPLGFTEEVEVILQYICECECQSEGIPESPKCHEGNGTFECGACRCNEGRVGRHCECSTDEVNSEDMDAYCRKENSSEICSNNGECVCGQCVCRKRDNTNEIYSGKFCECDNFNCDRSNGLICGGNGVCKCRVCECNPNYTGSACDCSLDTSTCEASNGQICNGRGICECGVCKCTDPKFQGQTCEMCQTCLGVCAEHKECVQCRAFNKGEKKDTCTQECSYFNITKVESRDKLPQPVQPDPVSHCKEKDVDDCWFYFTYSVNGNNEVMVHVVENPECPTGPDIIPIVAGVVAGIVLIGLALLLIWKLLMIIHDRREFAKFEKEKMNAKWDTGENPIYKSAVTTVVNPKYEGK
Sequence of Integrin beta-1 (Homo sapiens) + Integrin alpha-4 (Homo sapiens) (P13612 whole entry, looked up): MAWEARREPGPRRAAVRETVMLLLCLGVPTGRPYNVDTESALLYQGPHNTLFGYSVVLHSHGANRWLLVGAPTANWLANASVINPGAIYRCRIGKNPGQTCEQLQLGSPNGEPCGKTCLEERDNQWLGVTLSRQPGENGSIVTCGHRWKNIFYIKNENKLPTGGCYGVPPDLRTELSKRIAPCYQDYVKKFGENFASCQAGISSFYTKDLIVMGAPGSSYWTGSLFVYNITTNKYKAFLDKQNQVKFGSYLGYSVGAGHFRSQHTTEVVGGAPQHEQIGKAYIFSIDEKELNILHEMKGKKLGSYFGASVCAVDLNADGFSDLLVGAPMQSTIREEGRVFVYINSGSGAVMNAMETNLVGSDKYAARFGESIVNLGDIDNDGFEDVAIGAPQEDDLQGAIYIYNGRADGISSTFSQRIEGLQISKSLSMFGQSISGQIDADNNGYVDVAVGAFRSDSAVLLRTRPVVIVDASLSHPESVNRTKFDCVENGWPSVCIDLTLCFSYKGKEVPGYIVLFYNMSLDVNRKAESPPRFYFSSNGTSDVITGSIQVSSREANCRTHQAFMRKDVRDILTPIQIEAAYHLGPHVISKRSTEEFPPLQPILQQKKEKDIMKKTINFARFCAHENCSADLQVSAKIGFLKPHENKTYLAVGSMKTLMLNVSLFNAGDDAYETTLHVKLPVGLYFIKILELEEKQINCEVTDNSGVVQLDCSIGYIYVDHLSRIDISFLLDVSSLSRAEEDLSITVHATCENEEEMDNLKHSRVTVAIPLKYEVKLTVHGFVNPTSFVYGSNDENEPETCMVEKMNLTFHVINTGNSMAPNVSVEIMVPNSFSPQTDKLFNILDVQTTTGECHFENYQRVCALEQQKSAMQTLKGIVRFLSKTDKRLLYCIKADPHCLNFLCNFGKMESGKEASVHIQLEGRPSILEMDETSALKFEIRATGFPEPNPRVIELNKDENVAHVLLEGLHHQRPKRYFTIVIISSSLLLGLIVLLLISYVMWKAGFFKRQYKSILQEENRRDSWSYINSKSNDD

Test [8] is described as follows: calorie-restriction mimetic ROS inhibitors, yeast – validation compound set, pilot screen (AID 2706;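 active = superoxide response below 65% of plate, a cut near 3 SD across the whole screen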;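 note: yeast exposed to compound for one week at 30 degrees C before staining; 100% = mean of all compound wells on the same plate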). The settings on record: S. cerevisiae aging, superoxide DHE fluorescence; at 10 µM; stronger effect = lower value.
Test [9] addresses Beta-adrenergic receptor kinase 1 (Homo sapiens) (UniProt P25098). The test can be described thus: GRK2 binders displacing RNA aptamer, biochemical, validation, human GRK2, bead flow cytometry (AID 488806;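 active = aptamer binding inhibition above 30%, about 3 SD of noise from non-fluorescent compounds; inactive = inhibition at or below 30%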). Conditions: bead-bound GRK2, FAM-aptamer displacement, at 10 µM, stronger effect = higher value.
Test [10] concerns the target Beta-2 adrenergic receptor (Homo sapiens) (UniProt P07550). Put plainly: agonist-induced loss of surface beta2AR – cell-based, FAP fluorogen, flow cytometry, validation set, pilot screen (AID 504459;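 active = percent response above 42, roughly 3 SD of non-fluorescent test compounds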;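 note: agonist-driven loss of surface beta2AR via internalization measured by FAP dye flow cytometry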). The settings on record: Am2.2-beta2AR cells, at 10 µM, stronger effect = higher value.
In test [11] the target is AP-2 complex subunit beta (Homo sapiens) (UniProt P63010). Put plainly: beta-arrestin/AP2 interaction blockers – biochemical, validation set, GST-AP2 beads, flow cytometry, pilot screen (AID 504541;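 active = inhibition above 54%, about 3 SD of non-fluorescent compounds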;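 note: AP2 carries R879A mutation and is captured from E. coli lysate; bead-bound FITC arrestin peptide fluorescence measuring arrestin peptide binding to AP2; 0% = DMSO wells and 100% = excess unlabeled arrestin peptide control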). The settings on record: FITC arrestin peptide, at 10 µM, stronger effect = higher value, AP2 beta2 appendage fragment, R879A mutant.
Sequence of AP-2 complex subunit beta (Homo sapiens) (P63010 whole entry, looked up, the tested form may be a part, one chain of several): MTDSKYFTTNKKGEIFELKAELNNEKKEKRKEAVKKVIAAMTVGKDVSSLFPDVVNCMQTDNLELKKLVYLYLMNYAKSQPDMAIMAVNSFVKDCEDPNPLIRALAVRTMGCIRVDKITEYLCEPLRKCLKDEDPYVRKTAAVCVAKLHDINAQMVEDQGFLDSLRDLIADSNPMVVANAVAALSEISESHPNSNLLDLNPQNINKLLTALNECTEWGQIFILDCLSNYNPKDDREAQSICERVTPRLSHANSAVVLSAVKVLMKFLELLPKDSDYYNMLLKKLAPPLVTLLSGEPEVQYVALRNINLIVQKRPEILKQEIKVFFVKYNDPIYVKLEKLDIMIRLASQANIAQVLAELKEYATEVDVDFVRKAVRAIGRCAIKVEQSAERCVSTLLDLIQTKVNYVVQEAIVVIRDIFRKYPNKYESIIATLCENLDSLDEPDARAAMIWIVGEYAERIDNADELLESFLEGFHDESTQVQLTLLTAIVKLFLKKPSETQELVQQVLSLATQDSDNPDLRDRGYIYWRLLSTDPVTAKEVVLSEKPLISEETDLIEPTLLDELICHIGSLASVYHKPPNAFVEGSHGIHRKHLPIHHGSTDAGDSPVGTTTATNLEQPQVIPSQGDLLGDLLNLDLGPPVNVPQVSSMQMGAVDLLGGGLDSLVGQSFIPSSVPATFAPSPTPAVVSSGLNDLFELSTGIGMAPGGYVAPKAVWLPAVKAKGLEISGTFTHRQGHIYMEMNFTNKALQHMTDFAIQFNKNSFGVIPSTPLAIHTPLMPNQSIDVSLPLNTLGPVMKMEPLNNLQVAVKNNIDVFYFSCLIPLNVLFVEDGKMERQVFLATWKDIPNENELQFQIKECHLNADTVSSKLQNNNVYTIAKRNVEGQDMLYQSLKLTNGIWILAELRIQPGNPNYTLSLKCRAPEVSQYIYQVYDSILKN
Test [12] in a line: cytosolic pH regulators acting via V-ATPase – S. cerevisiae, pHLuorin, HTS validation (AID 504600; in the data active = response above about 15%;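 note: plate controls were DMSO for no effect and reference compound for full effect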). The settings on record: V-ATPase proton transport, at 10 µM, stronger effect = higher value.
Test [13] has as its system anti-desmoglein-3 scFv antibody binding to human DSG3. The test can be described thus: blockers of pathogenic pemphigus antibody–desmoglein-3 binding – biochemical, validation compound set, bead-based, flow cytometry, pilot screen (AID 588368).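 Note: signal is the median channel fluorescence of bead-bound GFP antibody.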 Conditions: Protein G beads, DSG3-Fc, scFv-GFP binding, at 10 µM, stronger effect = lower value.
Test [14] can be described thus: Nile Red efflux blockade in pump-expressing yeast – validation compound set, multiplex, phenotypic, pilot screen (AID 588506;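 active = efflux inhibition above 0.42, the validation set average plus 4 SD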;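 note: Nile Red retained in cells so higher fluorescence means more efflux inhibition; 0 = negative control wells and 1 = enniatin B 25 µM full block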). The settings on record: S. cerevisiae pump-expressing triplex, Nile Red efflux flow cytometry; at 10 µM; stronger effect = higher value; the pumps come from Candida albicans.
The target in test [15] is ATP-binding cassette sub-family B member 6 (Homo sapiens) (UniProt Q9NP58). The test can be described thus: blockers of ABCB6-driven porphyrin uptake – K562-ABCB6 cells, flow cytometry, validation set, pilot screen (AID 588550;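 active = inhibition above the screen-wide mean plus 3 SD, about 51%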;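 note: 0% = DMSO wells and 100% = benzethonium chloride 70 µM positive control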). The settings on record: K562-ABCB6 porphyrin accumulation, 1 h, at 10 µM, stronger effect = higher value.
Sequence of ATP-binding cassette sub-family B member 6 (Homo sapiens) (Q9NP58 whole entry, looked up): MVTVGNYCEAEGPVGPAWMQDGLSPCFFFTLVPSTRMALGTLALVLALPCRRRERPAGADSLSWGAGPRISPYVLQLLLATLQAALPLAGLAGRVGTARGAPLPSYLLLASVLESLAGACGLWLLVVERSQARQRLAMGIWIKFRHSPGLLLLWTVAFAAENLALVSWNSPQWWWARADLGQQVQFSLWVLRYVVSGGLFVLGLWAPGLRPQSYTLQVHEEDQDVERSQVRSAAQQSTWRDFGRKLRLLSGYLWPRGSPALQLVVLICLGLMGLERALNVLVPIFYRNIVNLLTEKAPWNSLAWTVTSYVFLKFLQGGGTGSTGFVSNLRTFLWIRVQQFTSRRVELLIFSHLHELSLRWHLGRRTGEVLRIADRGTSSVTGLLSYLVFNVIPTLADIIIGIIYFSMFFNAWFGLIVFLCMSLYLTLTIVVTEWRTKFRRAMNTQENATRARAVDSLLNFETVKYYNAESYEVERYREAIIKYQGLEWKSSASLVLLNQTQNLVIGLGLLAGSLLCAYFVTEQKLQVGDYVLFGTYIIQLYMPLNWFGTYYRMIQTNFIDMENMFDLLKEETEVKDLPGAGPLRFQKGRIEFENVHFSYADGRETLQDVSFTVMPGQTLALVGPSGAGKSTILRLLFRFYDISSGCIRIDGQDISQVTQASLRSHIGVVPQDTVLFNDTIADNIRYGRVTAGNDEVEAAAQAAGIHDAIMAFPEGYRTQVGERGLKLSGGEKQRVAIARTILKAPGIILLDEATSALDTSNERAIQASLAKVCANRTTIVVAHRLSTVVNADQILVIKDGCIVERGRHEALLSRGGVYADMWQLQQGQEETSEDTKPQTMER
The nature of test [16]: AML differentiation inducers, ER-HoxA9 marrow cells – cell-based, GFP/MAC1 double positive, flow cytometry, validation set, primary screen (AID 588685;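 active = differentiation response of at least 50%, scaled between solvent and reference control, from cells with both markers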;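 note: compound exposure lasts four days before antibody staining and flow analysis; 0% = DMSO wells and 100% = 5 µM fulvestrant positive control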). The settings on record: stronger effect = higher value, normalized: vehicle 0, fulvestrant 100.

Inconclusive results are not listed. Active and inactive are the calls of the source.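 Rule for the calls, unless noted: active = binding below the plate cutoff, the plate median minus 3 SD, with a reading above zero; inconclusive = below the plate cutoff but reading exactly zero; inactive = the rest.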

Sequence of Beta-2 adrenergic receptor (Homo sapiens) (P07550 whole entry, looked up): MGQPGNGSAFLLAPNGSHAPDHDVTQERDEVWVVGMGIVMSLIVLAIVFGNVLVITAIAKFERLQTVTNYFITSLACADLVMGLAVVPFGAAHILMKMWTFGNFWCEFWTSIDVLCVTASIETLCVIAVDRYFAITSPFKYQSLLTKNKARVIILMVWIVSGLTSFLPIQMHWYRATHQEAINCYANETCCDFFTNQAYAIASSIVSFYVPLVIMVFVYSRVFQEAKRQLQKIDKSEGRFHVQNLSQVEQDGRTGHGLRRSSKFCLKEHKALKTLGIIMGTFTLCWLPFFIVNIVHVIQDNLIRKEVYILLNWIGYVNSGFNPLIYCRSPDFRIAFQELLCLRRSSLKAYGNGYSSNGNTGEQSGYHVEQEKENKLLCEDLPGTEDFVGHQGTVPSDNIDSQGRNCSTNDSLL
Sequence of Beta-adrenergic receptor kinase 1 (Homo sapiens) (P25098 whole entry, looked up): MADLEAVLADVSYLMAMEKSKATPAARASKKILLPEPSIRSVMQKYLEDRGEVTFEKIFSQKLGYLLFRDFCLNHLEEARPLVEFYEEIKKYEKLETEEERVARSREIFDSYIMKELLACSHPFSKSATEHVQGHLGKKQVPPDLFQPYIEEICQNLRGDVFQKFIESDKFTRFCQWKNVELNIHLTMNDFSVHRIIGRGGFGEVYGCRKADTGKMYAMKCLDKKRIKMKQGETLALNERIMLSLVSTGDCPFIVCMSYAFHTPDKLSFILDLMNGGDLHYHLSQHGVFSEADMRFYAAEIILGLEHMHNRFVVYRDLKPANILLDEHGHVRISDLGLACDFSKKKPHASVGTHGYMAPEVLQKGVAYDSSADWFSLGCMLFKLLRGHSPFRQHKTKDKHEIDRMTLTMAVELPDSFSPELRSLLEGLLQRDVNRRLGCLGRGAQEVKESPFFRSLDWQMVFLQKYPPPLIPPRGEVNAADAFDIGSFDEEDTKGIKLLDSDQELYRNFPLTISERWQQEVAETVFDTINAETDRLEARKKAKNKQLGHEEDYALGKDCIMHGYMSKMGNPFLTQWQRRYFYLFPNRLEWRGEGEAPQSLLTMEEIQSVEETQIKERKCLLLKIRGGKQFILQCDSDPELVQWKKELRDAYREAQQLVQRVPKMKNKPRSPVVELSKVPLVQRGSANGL

The term inhibition denotes the change of the read-out against control, counted positive when it falls. As to `COC(=O)c1ccc(NC(=O)C23CCC(C)(C(=O)O2)C3(C)C)cc1` (stereo not given), the percent of DMSO control GFP in test [1] was 95.2% (inactive). Further, the figures for the GFP response vs DMSO in test [2] and in [4] were 104% (inactive) and 115% (inactive), respectively. Moreover, in [3], the percent response of DMSO control is 102% (inactive). Also, in [5], the GFP response, % of DMSO is 106% (inactive). This molecule yielded a double positive events in [6] of 64.8%. Also, the vesicle binding response in test [6] was 195% (inactive). In addition, the inhibition is -2.82% (inactive) in test [7], 1.74% (inactive) in test [11] and 6% (inactive) in [15]. The superoxide response (% of plate) in test [8] is 99.7% (inactive). Further, the aptamer binding inhibition in [9] was 2% (inactive). Also, the figures for the response in test [10] and in test [12] were -24.2% (inactive) and -1.33% (inactive), respectively. The binding (% of control) in [13] was 110% (inactive). Besides, the efflux inhibition (fraction of control) in [14] is -0.04 (inactive). The differentiation response in test [16] is -4.99% (inactive).
`CCCC(=O)Nc1ncnc2c1ncn2[C@@H]1O[C@@H]2COP(=O)(O)O[C@H]2[C@H]1OC(=O)CCC`: in [1], the percent of DMSO control GFP was 97.7% (inactive). The results for the GFP response vs DMSO in test [2] and in test [4] were 130% (inactive) and 96.3% (inactive), respectively. Moreover, in test [3], the percent response of DMSO control was 97.9% (inactive). For the same molecule, the GFP response, % of DMSO in test [5] was 94.7% (inactive). Also, the double positive events in test [6] is 61%. Further, in [6], the vesicle binding response was 131% (inactive). Further, the inhibition was 4.52% (inactive) in test [7], -3.95% (inactive) in test [11] and 7% (inactive) in [15]. Further, the superoxide response (% of plate) in test [8] was 96.8% (inactive). In addition, in test [9], the aptamer binding inhibition was 3% (inactive). Also, the response in test [10] is -6.04% (inactive); in test [12], 1.56% (inactive). The binding (% of control) in test [13] was 98.3% (inactive). In addition, the efflux inhibition (fraction of control) in [14] is -0.06 (inactive). Further, the differentiation response in [16] was 5.73% (inactive).
As to `COc1ccc(C(Cl)=C(c2ccc(OC)cc2)c2ccc(OC)cc2)cc1`, the percent of DMSO control GFP in test [1] is 102% (inactive). In addition, the GFP response vs DMSO was 109% (inactive) in [2] and 90.7% (inactive) in test [4]. Moreover, the percent response of DMSO control in test [3] was 91.9% (inactive). Also, the GFP response, % of DMSO in test [5] was 98% (inactive). In addition, the double positive events in [6] was determined as 62.9%. Besides, the vesicle binding response in test [6] was 934% (inactive). The inhibition in [7] was -8.75% (inactive); in [11] it was 18.5% (inactive); in test [15], 7% (inactive). In [8], the superoxide response (% of plate) is 95.2% (inactive). In addition, the aptamer binding inhibition in [9] is 4% (inactive). Besides, the results for the response in test [10] and in test [12] were 1.32% (inactive) and -2.47% (inactive), respectively. Besides, the binding (% of control) in test [13] was 95.8% (inactive). Besides, in [14], the efflux inhibition (fraction of control) was 0.18 (inactive). In addition, in test [16], the differentiation response was 6.11% (inactive).
Take `Nc1cc(-c2ccncc2)c[nH]c1=O`: in [1], the percent of DMSO control GFP was 103% (inactive). In addition, the GFP response vs DMSO in [2] was 103% (inactive); in test [4], 102% (inactive). Also, the percent response of DMSO control in test [3] was 112% (inactive). In addition, the GFP response, % of DMSO in test [5] is 105% (inactive). In test [6], this molecule returned a double positive events of 63.1%. In addition, the vesicle binding response in test [6] is 184% (inactive). The results for the inhibition in test [7], in test [11] and in test [15] were -11.8% (inactive), -8.58% (inactive) and -6% (inactive), respectively. Moreover, the superoxide response (% of plate) in test [8] is 82.5% (inactive). Moreover, the aptamer binding inhibition in [9] is -6% (inactive). Moreover, the response in test [10] is 8.85% (inactive); in [12] it was -0.06% (inactive). Moreover, the binding (% of control) in test [13] was 105% (inactive). For the same molecule, the efflux inhibition (fraction of control) in [14] is 0.015 (inactive). Further, the differentiation response in test [16] was -4.57% (inactive).
Take `COc1ccc(C(=O)Nc2ccccc2C(=O)NC(Cc2c[nH]c3ccccc23)C(=O)O)cc1` (stereo not given): in [1], the percent of DMSO control GFP was 101% (inactive). The GFP response vs DMSO in test [2] is 107% (inactive); in test [4], 92.7% (inactive). Moreover, the percent response of DMSO control in test [3] was 95.4% (inactive). In test [5], the GFP response, % of DMSO is 95.4% (inactive). The molecule also came in with a double positive events in [6] of 64.5%. For the same molecule, the vesicle binding response in [6] is 174% (inactive). For the same molecule, the inhibition in test [7] is -28.5% (inactive); in [11], 51.3% (inactive); in test [15] it was -16% (inactive). Besides, the superoxide response (% of plate) in [8] was 107% (inactive). Moreover, the aptamer binding inhibition in [9] is 3% (inactive). Also, the response in test [10] is 10.6% (inactive); in test [12], -3% (inactive). In test [13], the binding (% of control) is 99.8% (inactive). Moreover, the efflux inhibition (fraction of control) in test [14] was 0.33 (inactive). For the same molecule, the differentiation response in [16] was 22.7% (inactive).
